Screening data as filed in PubChem.
Sampled rows, rich in hits. Any-hit rate of the full collection: about 1.6%.
RN4220 kill: kills Staphylococcus aureus RN4220; inhibition, % (no concentration beside the values); S. aureus RN4220 growth, OD600, 16 h; 330,000 tested, 0.33% active; in the data active means inhibition above about 85%;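 further: plate controls were untreated cells for no effect and reference antibiotic for full effect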
BJeLR viability: BJeLR cell viability loss | 300,000 tested, 0.17% active | AID 1554 | inhibition, % (test concentration not listed) | BJeLR (HRASV12) viability, CellTiter-Glo ATP luminescence, 48 h; in the data active means inhibition above about 50%
CCHFV vOTU inh: blocks the CCHF virus ovarian tumor domain protease. CCHFV vOTU protease, Pep-AMC fluorescence. inhibition, % at 11.5 µM. 370,000 tested, 0.55% active; in the data active means inhibition above about 30%; further: 0% = vehicle wells with enzyme and 100% = no enzyme wells
Sa ugtP lethal: compounds lethal to S. aureus RN4220 ugtP deletion mutant; OD600 growth, 16 h; growth inhibition, % (test concentration not listed); 330,000 tested, 0.54% active; in the data active means growth inhibition above about 68%;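 further: plate controls were untreated wells for no effect and antibiotic for full effect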
PfHsp40 yeast: rescue of PfHsp40-mediated yeast toxicity; S. cerevisiae expressing PfHsp40, growth rescue, ATP luminescence; growth rescue, % at 12.5 µM; 340,000 tested, 0.68% active; AID 504582; in the data active means growth rescue above about 28%, passing the limit was not always enough;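 further: yeast W303a lacking pdr1 and pdr3 grown in galactose medium; growth measured after three days at 30 °C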
* hit, by the source's call; . = not tested or not shown.

SMILES	RN4220 kill	BJeLR viability	CCHFV vOTU inh	Sa ugtP lethal	PfHsp40 yeast
O=C(N/N=C\c1ccc([N+](=O)[O-])s1)c1cncc(Br)c1	.	18	-6	.	-1
CCN(CC)C(=O)C1CC(=O)N(c2ccc(F)c(Cl)c2)C1 (stereo not drawn)	16	-2	11	9	40*
O=[N+]([O-])c1cccc(C=Nn2c(COc3ccccc3)n[nH]c2=S)c1	5	.	.	6	.
CON=Cc1ccc(Sc2ccccc2N)c([N+](=O)[O-])c1	-1	.	.	0	.
Cc1n[nH]c(C)c1N=Nc1ccc(Br)cc1	18	7	6	59	242*
COc1ccc(C)cc1NC(=O)CSc1nnc(COc2ccc(Cl)cc2)n1Cc1ccco1	-4	-3	1	-26	48*
O=C(c1cccc(COc2ccc(Cl)cc2Cl)c1)N1CCN(c2ccccn2)CC1	0	0	7	-31	28*
CCOC(=O)O[C@]1(C(=O)OCCl)CCC2C3CCC4=CC(=O)C=C[C@]4(C)C3C(O)C[C@@]21C (stereo partly drawn)	6	.	.	1	.
CCOc1ccc(/C(O)=C2\C(=O)C(=O)N(CCN(C)C)C2c2cc(OC)ccc2OC)cc1Cl (stereo not drawn)	1	.	5	-1	0
COc1ccc2[nH]c(=O)c(CN(Cc3cccnc3)C(=O)Nc3ccccc3)cc2c1	5	6	0	7	288*
Clc1ccc(-c2n[nH]c3c2CCCC3)cc1	-4	-6	13	3	-1
CCCCCCSc1ccc(-c2nc3cnccn3c2NCCCC)cc1	.	.	-3	.	37*
CC(C)=CCCC1=CCC(C=NNC(N)=O)C(C)C1 (stereo not drawn)	1	.	.	93*	.
O=C(C[n+]1ccccc1)NN=Cc1ccccc1C(F)(F)F	3	.	.	7	.
O=C1c2cccc3cccc(c23)C(=O)N1CCN1CCN(C(=S)Nc2ccccc2)CC1	93*	2	-11	98*	0
CC(=O)NC(CC(=O)NNC(=O)c1cc2ccccc2cc1O)c1ccccc1 (stereo not drawn)	5	-1	18	3	78*
O=C1OCCN1C(=O)[C@H]1[C@H](c2ccc([N+](=O)[O-])cc2)C(c2ccc(F)cc2)=NN1c1ccc(Br)cc1	0	.	32*	4	0
OC(CNCc1ccccc1)c1ccc(Cl)cc1 (stereo not drawn)	1	.	13	-4	1
COc1cc2cc(Oc3ccc4ccc(=O)oc4c3)c(=O)oc2cc1OC1OC(CO)C(O)C(O)C1O (stereo not drawn)	1	.	.	1	.
COc1ccc(NC(=O)Nc2cccc3c2OC(CN(C)S(=O)(=O)c2cccs2)C(C)CN(C(C)CO)C3=O)cc1 (stereo not drawn)	3	.	.	2	.
COc1cc(C(=O)ON=C2C3CC4CC(C3)CC2C4)cc(OC)c1OC	-3	5	7	-4	325*
O=C(N/N=C/C(Cl)=C/c1ccc([N+](=O)[O-])cc1)C(=O)Nc1ccccc1C(=O)O	.	-1	17	.	2
CCOc1cc(C=NO)cc(Br)c1OCc1ccc(Cl)cc1	-8	.	.	91*	.
CCOC1OC(C(N)=O)=CC(c2ccc3c(c2)OCO3)C1CCCO (stereo not drawn)	3	.	.	-2	.
O=C1CCN(Cc2cccnc2)CCN1C(CO)Cc1ccccc1 (stereo not drawn)	4	.	.	-3	.
SMILES	RN4220 kill	BJeLR viability	CCHFV vOTU inh	Sa ugtP lethal	PfHsp40 yeast
CCOC1OC(C(=O)N2CCN(Cc3ccccc3)CC2)=CC(c2coc3ccccc3c2=O)C1CCCO (stereo not drawn)	1	.	.	-2	.
Cc1c(NC(=O)C=Cc2cn(-c3ccccc3)nc2-c2ccccc2)c(=O)n(-c2ccccc2)n1C	0	.	.	1	.
O=C(Nc1ccc(F)cc1)NC1(C(=O)NCc2ccc3c(c2)OCO3)CCCCC1	37	-3	6	100*	1
O=C(Nc1nncs1)c1ccc(S(=O)(=O)c2ccccc2)cc1	6	6	7	6	173*
O=C1N(c2ccc3c(c2)OCCO3)C(c2ccccc2)C1(F)F (stereo not drawn)	3	-12	-1	8	43*
CC(C)(O)C(=O)NN=Cc1ccc(OC/C=C/c2ccccc2)cc1	-2	.	.	-6	.
CCCOC(=S)NC(=O)c1sc2ccccc2c1Cl	34	2	2	3	0
COc1ccc(N2C(=O)[C@H]3[C@@H](C2=O)C2c4ccccc4C=NN2[C@H]3C(=O)C(C)(C)C)cc1 (stereo partly drawn)	3	-5	-2	12	0
Nc1nnn(CC(=O)NN=Cc2cccc(Cl)c2)n1	0	.	.	-5	.
COc1ccc(-c2cc(C(=O)NNC(=S)NC(=O)c3c(-c4ccccc4)noc3C)[nH]n2)cc1	26	-5	1	28	287*
CCCS(=O)(=O)c1c(S(=O)(=O)CCC)c2c(C)cccn2c1C(=O)N/N=C/c1cc(O)cc(O)c1	.	35	5	.	452*
COC(=O)C1=C(C)OC(N)=C(C#N)C1c1c(C)nn(C)c1C (stereo not drawn)	6	-2	5	14	68*
CN(C)c1ccc(C=C2C=Cc3ccccc32)cc1	-4	.	0	-4	-1
COc1ccc(C=NNC(=O)c2cc(C34CC5CC(CC(C5)C3)C4)[nH]n2)cc1OC	-1	.	.	-31	.
CC1NC(=O)C(CCCN=C(N)N)NC(=O)c2cc([N+](=O)[O-])cc(I)c2NCCCC(C(N)=O)NC1=O (stereo not drawn)	3	.	.	3	.
CCn1cc(C(=O)O)c(=O)c2cc(F)c(N3CCNCC3)nc21	98*	.	6	97*	0
CC1CCCCN1C(=O)c1cccc(NC2=C(Cl)C(=O)N(Cc3ccccc3)C2=O)c1 (stereo not drawn)	4	.	.	1	31*
O=C(O)c1cc(Cl)ccc1-c1ccc(C=Cc2cc(C(F)(F)F)[nH]c(=O)n2)o1	4	.	.	-1	.
CCCCNc1c(-c2ccc(SC3CCCCC3)c(OC)c2)nc2ccc(C)cn12	.	.	-16	.	174*
O=C1c2ccccc2C(O)N1c1ccc(Cl)cc1 (stereo not drawn)	-6	9	-2	-7	-1
C=CCC1CCCC(=O)N2CCC(O)C12 (stereo not drawn)	5	.	.	1	.
CCOc1cc(C=NNc2nnc(C)n2N)ccc1OC(C)=O	-2	.	.	5	.
COc1ccccc1C(=O)NNC(=S)NC(=O)c1cc(OC)c(OC)c(OC)c1	29	1	-2	19	62*
O=C(O)CCN1C(=O)/C(=C/c2ccc(-c3nc4ccccc4s3)o2)SC1=S	99*	-1	16	1	-1
N#CCC(Cc1ccccc1)N1CCN(Cc2ccccc2)CCC1=O (stereo not drawn)	5	.	.	6	.
SMILES	RN4220 kill	BJeLR viability	CCHFV vOTU inh	Sa ugtP lethal	PfHsp40 yeast
COc1ccc(N/N=C(\C#N)C(=N)SCc2ccccc2)cc1	.	6	21	.	209*
COc1c(N2CC3CCCNC3C2)c(F)cc2c(=O)c(C(=O)O)cn(C3CC3)c12 (stereo not drawn)	101*	.	.	100*	.
CCCOc1ccc(N2C(=O)CC(N3CCC(C(=O)OCC)CC3)C2=O)cc1 (stereo not drawn)	7	-5	-10	9	523*
C[C@]12CCC3c4ccc(OC5OC(C(=O)O)C(O)C(O)C5O)cc4CCC3C1CC(O)C2O (stereo partly drawn)	3	.	.	4	.
COc1ccc(CNC(=O)C2CC(c3ccc(OC)cc3)=NO2)cc1 (stereo not drawn)	1	-4	-5	4	0
O=C(N[C@H](CO)[C@H](O)c1ccc([N+](=O)[O-])cc1)C(Cl)Cl	98*	-10	4	98*	-1
O=[N+]([O-])/C=C/c1c(OCc2ccccc2)ccc2ccccc12	.	81*	.	.	-1
CCOC(=O)c1c(CSC(=N)N)n(C)c2cc(Br)c(OC(C)=O)cc12	3	-1	12	8	-2
